Data taken from PubChem BioAssay (NCATS).
Inconclusive results are not listed. Activity calls are given as the source filed them. Unless noted, calls follow the shape of the dose curve; as a rule, active = well fitted curve in the direction sought with a large enough effect; inconclusive = small, poorly fitted or top-dose-only effect, or another doubt; inactive = no such curve, though single readings can be large; an effect the other way counts as inactive or inconclusive.

Key:
[1] = qHTS assay for measurement of the activity of small molecule inhibitors on Zika virus induced Caspase-3 activity in human iPSC derived neural progenitor cells (hNPCs) (AID 1224857); also: nearly all actives have a fitted effect of over 65% in size
Procedure, shortened: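 Percent inhibition of virus-induced caspase-3/7 luminescence (Caspase-Glo), scaled between uninfected cells and Zika-infected cells. hNPCs received compound 1 hr before ZIKV at 2 FFU/cell, with 6 hours infection at 37 C.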

[2] = qHTS assay for measurement of the activity of small molecule inhibitors on Zika virus induced Caspase-3 activity in human astrocytoma cells (AID 1224859)
Procedure, shortened: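 Luminescent caspase-3/7 read-out (30 min reagent, room temperature) in human SNB-19 cells infected 6 h with ZIKV (2 FFU/cell) after 1 h compound pre-incubation; Data were normalised to uninfected and infected wells.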

[3] = Natriuretic polypeptide receptor (hNpr1) antagonism - Pilot counterscreen GloSensor control cell line (AID 1347045; calls by dose curve; also: series mostly up to about 38 µM)
Procedure, shortened: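 HEK293 cGMP GloSensor cells preloaded 2 h with 2% GloSensor reagent, then compound 30 min before baseline luminescence read. Stimulated with 50 uM sodium nitroprusside, 20 min at room temperature, then read again; counterscreen for Npr1 antagonism.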

[4] = target: Atrial natriuretic peptide receptor 1 (Homo sapiens) (UniProt P16066); test: Natriuretic polypeptide receptor (hNpr1) antagonism - Pilot screen (AID 1347049; calls by dose curve;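 also: agonist-evoked cGMP luminescence read 20 min after hNppA addition; series mostly up to about 58 µM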)
Chain of Atrial natriuretic peptide receptor 1 (Homo sapiens) (P16066 whole entry, looked up): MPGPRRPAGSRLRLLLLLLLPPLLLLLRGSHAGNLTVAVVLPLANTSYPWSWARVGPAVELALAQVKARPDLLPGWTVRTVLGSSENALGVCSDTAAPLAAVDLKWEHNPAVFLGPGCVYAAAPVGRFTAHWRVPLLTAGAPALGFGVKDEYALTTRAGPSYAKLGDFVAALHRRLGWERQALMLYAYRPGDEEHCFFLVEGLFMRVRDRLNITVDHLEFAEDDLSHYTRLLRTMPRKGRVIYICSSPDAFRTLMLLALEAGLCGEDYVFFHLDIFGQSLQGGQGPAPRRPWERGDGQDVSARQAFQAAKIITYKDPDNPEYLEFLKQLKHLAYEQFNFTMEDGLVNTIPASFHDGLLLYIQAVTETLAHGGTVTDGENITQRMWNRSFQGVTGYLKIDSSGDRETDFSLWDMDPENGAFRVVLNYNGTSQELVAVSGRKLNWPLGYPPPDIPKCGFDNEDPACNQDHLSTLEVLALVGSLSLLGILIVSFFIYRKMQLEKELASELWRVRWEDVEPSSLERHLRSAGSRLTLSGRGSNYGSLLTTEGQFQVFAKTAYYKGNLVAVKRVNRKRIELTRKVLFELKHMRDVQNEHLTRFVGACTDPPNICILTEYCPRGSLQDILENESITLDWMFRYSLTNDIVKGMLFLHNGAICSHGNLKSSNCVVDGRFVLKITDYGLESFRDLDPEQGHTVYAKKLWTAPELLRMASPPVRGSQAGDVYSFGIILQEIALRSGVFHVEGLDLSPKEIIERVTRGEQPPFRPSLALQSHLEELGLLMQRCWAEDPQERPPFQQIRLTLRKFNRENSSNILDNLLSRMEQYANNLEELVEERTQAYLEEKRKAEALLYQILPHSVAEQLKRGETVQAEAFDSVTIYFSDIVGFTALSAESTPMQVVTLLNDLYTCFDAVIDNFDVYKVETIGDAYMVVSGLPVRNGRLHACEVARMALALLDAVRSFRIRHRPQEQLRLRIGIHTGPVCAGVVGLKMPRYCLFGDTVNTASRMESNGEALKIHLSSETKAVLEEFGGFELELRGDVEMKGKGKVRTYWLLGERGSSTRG
Procedure, shortened: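 HEK293 cells expressing hNpr1 and GloSensor cGMP luciferase, 1500/well, loaded with 2% GloSensor reagent 2 h, compound 30 min at room temperature; luminescence read before and 20 min after 0.1 nM hNppA stimulation.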

[5] = target: Atrial natriuretic peptide receptor 2 (Homo sapiens) (UniProt P20594); test: Natriuretic polypeptide receptor (hNpr2) antagonism - Pilot subtype selectivity assay (AID 1347050; calls by dose curve)
Chain of Atrial natriuretic peptide receptor 2 (Homo sapiens) (P20594 whole entry, looked up): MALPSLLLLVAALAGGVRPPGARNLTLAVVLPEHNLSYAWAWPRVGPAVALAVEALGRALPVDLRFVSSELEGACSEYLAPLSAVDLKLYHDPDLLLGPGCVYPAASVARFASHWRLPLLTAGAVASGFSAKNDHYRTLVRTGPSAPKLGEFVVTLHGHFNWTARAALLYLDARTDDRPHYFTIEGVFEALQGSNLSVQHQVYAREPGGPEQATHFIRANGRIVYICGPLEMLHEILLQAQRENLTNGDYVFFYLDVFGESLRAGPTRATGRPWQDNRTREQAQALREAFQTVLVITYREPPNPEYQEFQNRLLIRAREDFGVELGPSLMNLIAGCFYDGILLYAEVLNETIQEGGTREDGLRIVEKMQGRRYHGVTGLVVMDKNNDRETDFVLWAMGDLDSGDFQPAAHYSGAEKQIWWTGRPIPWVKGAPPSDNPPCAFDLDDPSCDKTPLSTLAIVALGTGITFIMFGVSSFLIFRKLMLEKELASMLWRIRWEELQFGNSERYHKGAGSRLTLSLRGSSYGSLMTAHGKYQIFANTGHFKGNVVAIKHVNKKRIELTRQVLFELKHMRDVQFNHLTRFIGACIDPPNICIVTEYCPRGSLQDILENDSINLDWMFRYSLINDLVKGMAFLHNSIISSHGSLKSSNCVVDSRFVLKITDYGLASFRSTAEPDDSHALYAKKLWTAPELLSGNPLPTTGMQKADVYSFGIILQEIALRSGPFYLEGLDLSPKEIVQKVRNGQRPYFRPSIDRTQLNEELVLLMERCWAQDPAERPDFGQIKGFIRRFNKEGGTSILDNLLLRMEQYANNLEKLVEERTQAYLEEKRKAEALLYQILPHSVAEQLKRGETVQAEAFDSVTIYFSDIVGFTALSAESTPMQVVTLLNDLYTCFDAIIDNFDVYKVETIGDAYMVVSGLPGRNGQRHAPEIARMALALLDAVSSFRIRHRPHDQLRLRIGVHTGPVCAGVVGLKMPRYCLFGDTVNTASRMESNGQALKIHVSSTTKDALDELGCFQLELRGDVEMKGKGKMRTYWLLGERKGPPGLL
Procedure, shortened: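 HEK293 cells expressing hNpr2 and a GloSensor cGMP luciferase sensor, 1500/well, preloaded 2 h with 2% GloSensor reagent, compound 30 min, then 1 nM hNppC for 20 min. Antagonism from luminescence after versus baseline pre-read; LOPAC in 1:5 titrations.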

[6] = NS1 protein of Zika virus - qHTS assay to identify small molecule inhibitors in human HEK 293 cells (AID 1347053); also: series mostly up to about 46 µM; nearly all actives have a fitted effect of over 55% in size
Procedure, shortened: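 HEK 293; 20 h pre-culture, 37 C/5% CO2; cpd 1 h pre-infection; ZIKV MR766, MOI = 0.5, 24 h, 37 C; TR-FRET NS1 readout (two anti-NS1 Abs); norm. to no-virus vs infected.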

[7] = target: T1, Tyrosine-protein phosphatase non-receptor type substrate 1 (Homo sapiens) + Leukocyte surface antigen CD47 (Homo sapiens) (UniProt P78324+Q08722); test: CD47-SIRPalpha protein protein interaction - LANCE assay qHTS validation (AID 1347057; active = well fitted curve in the direction sought with a large enough effect in the signal ratio, with a control signal flat, not every such curve was filed as active; the % refers to the signal ratio; also: series mostly up to about 38 µM)
T1 sequence (P78324 whole entry, looked up): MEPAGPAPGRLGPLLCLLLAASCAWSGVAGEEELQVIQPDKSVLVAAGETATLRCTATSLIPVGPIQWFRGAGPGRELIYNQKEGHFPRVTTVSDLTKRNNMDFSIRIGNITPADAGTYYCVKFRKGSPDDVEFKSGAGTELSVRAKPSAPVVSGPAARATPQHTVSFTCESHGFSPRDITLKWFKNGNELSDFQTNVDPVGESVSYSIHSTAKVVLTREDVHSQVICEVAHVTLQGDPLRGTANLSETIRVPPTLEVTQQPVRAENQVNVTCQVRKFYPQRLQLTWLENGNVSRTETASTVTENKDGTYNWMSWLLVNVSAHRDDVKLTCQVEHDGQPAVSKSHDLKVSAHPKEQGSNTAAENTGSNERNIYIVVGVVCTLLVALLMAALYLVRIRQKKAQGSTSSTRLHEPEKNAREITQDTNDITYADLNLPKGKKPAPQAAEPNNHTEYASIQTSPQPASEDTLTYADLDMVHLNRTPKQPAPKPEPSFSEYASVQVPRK
T1 sequence (Q08722 whole entry, looked up): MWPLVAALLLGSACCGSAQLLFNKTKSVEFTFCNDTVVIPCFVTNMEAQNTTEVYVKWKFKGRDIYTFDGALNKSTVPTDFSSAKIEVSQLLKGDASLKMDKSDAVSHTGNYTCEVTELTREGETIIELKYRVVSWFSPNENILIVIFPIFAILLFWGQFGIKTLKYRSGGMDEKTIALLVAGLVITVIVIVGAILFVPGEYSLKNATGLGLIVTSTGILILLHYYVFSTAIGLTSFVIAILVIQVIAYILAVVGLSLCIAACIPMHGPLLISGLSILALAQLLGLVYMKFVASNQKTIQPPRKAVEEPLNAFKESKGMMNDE
Procedure, shortened: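 First, His-tagged CD47 and Eu-labelled anti-His antibody met the compound for 30 min; next, site-specifically biotinylated SIRPalpha was added for 30 min; finally streptavidin-APC was added before reading the TR-FRET ratio.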

[8] = target: T1, Tyrosine-protein phosphatase non-receptor type substrate 1 (Homo sapiens) + Leukocyte surface antigen CD47 (Homo sapiens); test: CD47-SIRPalpha protein protein interaction - HTRF assay qHTS validation (AID 1347058; active = well fitted curve in the direction sought with a large enough effect in the signal ratio, not every such curve was filed as active; the % refers to the signal ratio;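 also: recombinant soluble extracellular CD47 with His tag and biotinylated SIRPalpha domains; series mostly up to about 38 µM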)
Procedure, shortened: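 TR-FRET read (Ch1/Ch2 ratio) of soluble extracellular CD47 and Avi-biotinylated SIRPalpha domains in PBS pH 7.4 with 0.05% IGEPAL; 7-point compound titration. Sequential 30 min room-temperature steps; non-biotinylated SIRPalpha as control inhibitor.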

[9] = target: T1, Tyrosine-protein phosphatase non-receptor type substrate 1 (Homo sapiens) + Leukocyte surface antigen CD47 (Homo sapiens); test: CD47-SIRPalpha protein protein interaction - Alpha assay qHTS validation (AID 1347059);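 also: bead proximity luminescence from CD47 binding SIRPalpha after compound preincubation with SIRPalpha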; also: potency is read from the fitted curve at half-maximal effect
Procedure, shortened: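 Biotinylated Avi-tagged SIRPalpha (25 nM) preincubated 30 min with compound, then His-tagged CD47 (12.5 nM) added 30 min; AlphaScreen with Ni-NTA acceptor and streptavidin donor beads. PBS pH 7.4, 0.05% IGEPAL, room temperature; 7-point titrations.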

[10] = target: Parathyroid hormone/parathyroid hormone-related peptide receptor (Homo sapiens) (UniProt Q03431); test: qHTS for PTHR1 Agonists: Optimization Screen against the NCGC LOPAC library (AID 1347079);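 also: GloSensor cAMP luminescence in HEK-293 GP2 cells expressing human PTHR1 with IBMX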
Chain of Parathyroid hormone/parathyroid hormone-related peptide receptor (Homo sapiens) (Q03431 whole entry, looked up): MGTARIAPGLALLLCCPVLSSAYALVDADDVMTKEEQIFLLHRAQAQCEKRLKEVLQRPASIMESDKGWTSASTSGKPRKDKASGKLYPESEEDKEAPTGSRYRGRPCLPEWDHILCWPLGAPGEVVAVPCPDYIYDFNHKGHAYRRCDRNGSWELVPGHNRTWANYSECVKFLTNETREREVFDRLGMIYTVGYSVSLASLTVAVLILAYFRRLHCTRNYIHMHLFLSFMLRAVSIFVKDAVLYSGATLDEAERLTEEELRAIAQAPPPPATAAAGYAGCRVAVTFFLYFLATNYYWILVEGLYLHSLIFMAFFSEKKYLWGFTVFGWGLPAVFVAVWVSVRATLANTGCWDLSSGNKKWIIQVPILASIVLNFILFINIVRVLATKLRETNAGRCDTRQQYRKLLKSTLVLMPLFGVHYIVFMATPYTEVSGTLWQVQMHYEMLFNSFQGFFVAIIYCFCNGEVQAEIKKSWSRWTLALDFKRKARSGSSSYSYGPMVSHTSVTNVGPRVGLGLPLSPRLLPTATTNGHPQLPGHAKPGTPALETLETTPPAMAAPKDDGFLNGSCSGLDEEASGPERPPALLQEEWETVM
Procedure, shortened: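 Agonist readout: GloSensor cAMP luminescence, read after 15 min at room temperature. HEK-293-derived GP2 line carries PTHR1; compounds tested as a titration for 1 hr at 37C in presence of IBMX. M-PTH (1-15) served as control.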

[11] = target: N-terminal Xaa-Pro-Lys N-methyltransferase 1 (Homo sapiens) (UniProt Q9BV86); test: qHTS Assay for Inhibitors of N-terminal methyltransferase 1 (NTMT1): LOPAC validation of the NTMT1 SAHH-coupled ThioGlo3 Assay (AID 1347143);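 also: SAH from peptide methylation measured as thiol fluorescence via SAHH coupling and ThioGlo3; nearly all actives have a fitted effect of over 70% in size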; also: potency is read from the fitted curve at half-maximal effect
Chain of N-terminal Xaa-Pro-Lys N-methyltransferase 1 (Homo sapiens) (Q9BV86 whole entry, looked up): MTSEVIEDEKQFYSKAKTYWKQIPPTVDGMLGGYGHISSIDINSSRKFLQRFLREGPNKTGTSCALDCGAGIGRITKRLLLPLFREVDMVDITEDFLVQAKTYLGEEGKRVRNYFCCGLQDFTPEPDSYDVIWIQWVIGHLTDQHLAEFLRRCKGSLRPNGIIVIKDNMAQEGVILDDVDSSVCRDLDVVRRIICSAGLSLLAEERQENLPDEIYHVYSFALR
Procedure, shortened: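 Recombinant human NTMT1 (125nM) was pre-incubated 1 min at room temperature with compounds over a concentration range, then a mix of 100uM SAM, 10uM SAHH and 15uM ThioGlo3 (concentrations in added reagent) was added. ThioGlo3 fluorescence (ex 340/em 450nm) after 30 min was normalized to the initial reading.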

[12] = tested on: Zika virus NS2B-NS3 protease (unlinked); test: Optimization of GU AMC qHTS for Zika virus inhibitors: Unlinked NS2B-NS3 protease assay (AID 1347151); also: nearly all actives have a fitted effect of over 80% in size; also: potency is read from the fitted curve at half-maximal effect
Procedure, shortened: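 Percent inhibition is derived from the 15-min change in AMC fluorescence, normalized against no-inhibitor and no-enzyme controls, then fitted to a 4-parameter Hill curve. Aprotinin was the intraplate control.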

[13] = P-glycoprotein substrates identified in KB-3-1 adenocarcinoma cell line, qHTS therapeutic library screen (AID 1346986); also: nearly all actives have a fitted effect of over 60% in size;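 also: potency is read from the fitted curve at half-maximal effect; potency is for cytotoxicity meaning loss of cell viability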
Procedure, shortened: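 KB-3-1 parental and colchicine-selected P-gp-overexpressing KB-8-5-11 cells (colchicine omitted during assay), 500 cells/well, dosed in dose-response for 72 h at 37 °C; CellTiter-Glo luminescence. Cytotoxic: curve class -1.1 to -2.4, max response >50%, AC50 < 10 uM.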

[14] = P-glycoprotein substrates identified in KB-8-5-11 adenocarcinoma cell line, qHTS therapeutic library screen (AID 1346987); also: nearly all actives have a fitted effect of over 65% in size; also: potency is read from the fitted curve at half-maximal effect
Procedure, shortened: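 KB-8-5-11, a colchicine-selected P-gp-overexpressing KB-3-1 subline, was grown without colchicine for the assay. Cells were seeded at 500 cells/well, dosed in concentration-response and incubated 72 h at 37 degree C, 5% CO2. Viability was read by CellTiter-Glo luminescence.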

[15] = target: Furin (Homo sapiens) (UniProt P09958); test: Furin counterscreen qHTS for Zika virus inhibitors (AID 1347149); also: potency is read from the fitted curve at half-maximal effect; nearly all actives have a fitted effect of over 70% in size
Chain of Furin (Homo sapiens) (P09958 whole entry, looked up): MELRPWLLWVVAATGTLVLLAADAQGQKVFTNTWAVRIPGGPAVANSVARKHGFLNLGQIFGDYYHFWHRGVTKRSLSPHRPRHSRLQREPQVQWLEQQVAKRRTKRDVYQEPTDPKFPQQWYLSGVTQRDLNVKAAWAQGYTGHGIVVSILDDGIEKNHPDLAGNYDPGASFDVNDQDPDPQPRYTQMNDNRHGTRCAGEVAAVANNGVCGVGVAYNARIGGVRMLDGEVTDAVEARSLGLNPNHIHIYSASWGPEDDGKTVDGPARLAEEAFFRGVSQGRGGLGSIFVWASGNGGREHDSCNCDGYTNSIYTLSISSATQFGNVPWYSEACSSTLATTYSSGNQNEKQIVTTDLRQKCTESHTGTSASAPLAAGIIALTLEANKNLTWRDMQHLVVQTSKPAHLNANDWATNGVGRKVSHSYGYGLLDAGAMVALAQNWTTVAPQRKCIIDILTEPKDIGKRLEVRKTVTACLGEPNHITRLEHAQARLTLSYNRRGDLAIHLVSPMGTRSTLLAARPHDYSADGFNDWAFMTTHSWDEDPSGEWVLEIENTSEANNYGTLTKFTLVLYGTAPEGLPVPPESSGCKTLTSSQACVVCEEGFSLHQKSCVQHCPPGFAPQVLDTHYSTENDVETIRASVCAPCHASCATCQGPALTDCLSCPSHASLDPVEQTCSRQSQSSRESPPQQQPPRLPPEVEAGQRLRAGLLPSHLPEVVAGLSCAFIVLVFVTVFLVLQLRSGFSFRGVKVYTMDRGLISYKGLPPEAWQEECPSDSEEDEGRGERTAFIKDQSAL
Procedure, shortened: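 Fluorogenic cleavage of BOC-RVRR-AMC (2 microM final, Km ~15 µM) was monitored (ex 340, em 450 nm) at 37C after 15 min RT preincubation of 5 nM furin with compounds in HEPES pH 7.0 buffer with CaCl2 and Triton X-100. Percent inhibition was fitted to a 4-parameter Hill curve.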

[16] = tested on: Zika virus NS2B-NS3 protease (linked construct); test: Confirmatory screen NINDS AMC qHTS for Zika virus inhibitors (AID 1347152); also: nearly all actives have a fitted effect of over 70% in size; also: potency is read from the fitted curve at half-maximal effect
Procedure, shortened: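 In this dose-response qHTS, AMC release from 10 microM Bz-Nle-KRR-AMC by 1 nM linked protease is measured over 15 minutes (about 20% conversion) at pH 8.0. Percent inhibition is fitted to a 4-parameter Hill curve.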

[17] = tested on: Zika virus NS2B-NS3 protease (unlinked complex); test: Confirmatory screen GU AMC qHTS for Zika virus inhibitors (AID 1347153); also: nearly all actives have a fitted effect of over 70% in size
Procedure, shortened: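 Unlinked enzyme 25 nM, Tris pH 8.0/0.01% Tween 20; cpd 15 min RT, dark; + AMC substrate 10 µM (Km 18.3 µM); 340/450 nm read at t0 and 15 min; % inhibition → 4-param fit.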

Measured: Potency

NC(N)=[N+]1CCc2ccccc2C1
not listed: [13] | [14] | [15] | [16] | [17]
inactive: all other assays above

C[N+](C)(C)CC=O
not listed: [13] | [14] | [15] | [16] | [17]
inactive: all other assays above

Nn1nnc2ccccc21
not listed: [13] | [14] | [15] | [16] | [17]
inactive: all other assays above

N[C@H](C(=O)O)c1cc(O)cc(O)c1
not listed: [13] | [14] | [15] | [16] | [17]
inactive: all other assays above

CCCN(CCc1ccccc1)C1CCc2c(O)cccc2C1 (stereo not given)
not listed: [13] | [14] | [15] | [16] | [17]
inactive: all other assays above

CC1C(=O)N(C)C(=O)c2nc[nH]c21 (stereo not given)
not listed: [13] | [14] | [15] | [16] | [17]
inactive: all other assays above

O=C1Nc2ccc(I)cc2/C1=C/c1cc(Br)c(O)c(Br)c1
active: [9] 14.7 µM | [11] 56.2 µM | [12] 5.97 µM
not listed: [3] | [6] | [15] | [16] | [17]
inactive: all other assays above

CC1=C(/C=C/C(C)=C/C=C/C(C)=C\C(=O)O)C(C)(C)CCC1
inactive: [1] | [2] | [3] | [4] | [5] | [6] | [7] | [8] | [9]

O=C1OC(=O)C2C3CCC(O3)C12 (stereo not given)
not listed: [13] | [14] | [15] | [16] | [17]
inactive: all other assays above

CCCCCCCCCCC(C)(C)C(=O)Nc1c(OC)cc(OC)cc1OC
not listed: [12] | [13] | [14] | [15] | [16] | [17]
inactive: all other assays above

NC1(C(=O)O)CCc2cc(C(=O)O)ccc21 (stereo not given)
active: [11] 50.1 µM
not listed: [12] | [13] | [14] | [15] | [16] | [17]
inactive: all other assays above

N#C/C(=C\c1ccc(O)c(O)c1)C(=O)NCCCNC(=O)/C(C#N)=C/c1ccc(O)c(O)c1
active: [11] 39.8 µM | [12] 0.597 µM
inactive: [1] | [2] | [13] | [14] | [3] | [4] | [5] | [10]

Nc1nc2c(nc(Br)n2C2OC3COP(=O)(O)O[C@@H]3C2O)c(=O)[nH]1 (stereo not given in full)
not listed: [13] | [14] | [15] | [16] | [17]
inactive: all other assays above

COc1cc2c(CCNC(C)=O)c[nH]c2cc1O
active: [15] 27.1 µM | [12] 26.7 µM
not listed: [13] | [14]
inactive: all other assays above

CNC(=O)c1cc2c(cn1)[nH]c1ccccc12
active: [11] 56.2 µM | [15] 24.1 µM | [12] 26.7 µM | [16] 24.1 µM
not listed: [13] | [14]
inactive: all other assays above

NC(=O)c1ccccc1
not listed: [13] | [14] | [15] | [16] | [17]
inactive: all other assays above

CN1CCC2(CCN3CCc4c(oc5ccccc45)C3C2)N(C)C1=O (stereo not given)
not listed: [11] | [12] | [13] | [14] | [15] | [16] | [17]
inactive: all other assays above

Nc1ncnc2c1c(-c1ccc(Oc3ccccc3)cc1)cn2C1CCCC1
active: [13] 1.64 µM | [14] 14.6 µM | [11] 79.4 µM | [12] 23.8 µM
not listed: [3] | [9] | [15] | [16] | [17]
inactive: all other assays above

Oc1ccc(Cn2cc[nH]c2=S)cc1
active: [11] 50.1 µM
not listed: [13] | [14] | [15] | [16] | [17]
inactive: all other assays above
